The whole screen tested about 1,900 compounds, of which about 550 (29%) were called active. No stated cut-off is given here; in the data, active means inhibition above about 40%; inactive means the rest. Not all results are given here.

In this assay the target is 26S proteasome non-ATPase regulatory subunit 14 (Homo sapiens) (UniProt O00487). The assay can be described thus: inhibition of 26S proteasome subunit Rpn11 – biochemical, fluorescence polarization, single concentration, confirmation (AID 602318). Particulars: purified human 26S proteasome, Ub4-pepOG fluorescence polarization; at 20 µM; active compounds read high; proteasome pretreated with epoxomicin. On the technique in general: Fluorescence polarisation rises when a labelled molecule tumbles more slowly, as on binding a larger partner.
26S proteasome non-ATPase regulatory subunit 14 (Homo sapiens), sequence (O00487 whole entry, looked up): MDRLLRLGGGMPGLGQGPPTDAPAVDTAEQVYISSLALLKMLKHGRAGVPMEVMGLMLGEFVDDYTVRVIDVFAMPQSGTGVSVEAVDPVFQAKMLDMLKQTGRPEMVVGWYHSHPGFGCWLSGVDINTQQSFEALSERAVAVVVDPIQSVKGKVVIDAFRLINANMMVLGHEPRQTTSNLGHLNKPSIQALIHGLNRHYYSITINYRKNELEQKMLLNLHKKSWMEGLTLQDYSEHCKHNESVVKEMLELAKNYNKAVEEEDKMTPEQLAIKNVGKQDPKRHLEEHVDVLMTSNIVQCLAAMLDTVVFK
In general, inhibition refers to the change of the read-out against control, counted positive when it falls. On to `COc1ccc(Cl)cc1NC(=O)CCS(=O)(=O)c1ccc(Br)cc1`, for which the inhibition is 124% (active).

Regarding `CCOc1ccc(-n2c(O)c(/C=N/Nc3nnc(C)c(=O)[nH]3)c3ccccc3c2=O)cc1`, the inhibition was 38.6% (inactive).

In the case of `COc1ccc(-n2c(SCC(=O)Nc3sc4c(c3C#N)CCCC4)nnc2-c2ccc(O)cc2)cc1`, the inhibition is 13.9% (inactive).

Take `CCCCCCSc1ccc([C@@H]2[C@H]3C(=O)N(CC)C(=O)[C@H]3[C@]3(C(=O)OC)CCCCN23)cc1`: the inhibition is 33.6% (inactive).

On to `Cc1c(N=Nc2ccc(N(C)C)cc2)c(=O)n(-c2ccccc2)n1C`, for which the inhibition was 47.2% (active).

Take `O=C(O)c1ccc(NN=CC2=C(N3CCOCC3)/C(=C/c3ccccc3)CC2)cc1`: the inhibition was 48.1% (active).

With `C=CC[n+]1c(-c2ccc(C)cc2)csc1NNC(=O)Nc1ccccc1`, the inhibition was 9.49% (inactive).

On to `CC(C)Cn1c(CCC(=O)O)ccc1-c1cccs1`, for which the inhibition was -26.6% (inactive).

With `C=CCn1c(=S)[nH]c2scc(-c3ccco3)c2c1=O`, the inhibition is 0.26% (inactive).

Regarding `Oc1ccc(/C=N/Nc2nc(-c3ccccc3F)nc3ccccc23)c(O)c1`, the inhibition is 18.3% (inactive).

Regarding `Cc1ccc(Nc2ccccc2N)cc1`, the inhibition is 32.8% (inactive).

With `Cc1ccc(Nc2nc(Cl)c(C=O)s2)cc1`, the inhibition was 55% (active).

For the compound `COc1cccc(-c2nn(-c3ccccc3)cc2/C=C(\C#N)C(=O)NCCCn2ccnc2)c1`, the inhibition was 53.8% (active).

For `CCc1ccc(-c2cc(C(=O)NCc3ccco3)c3ccccc3n2)s1`, the inhibition is 40.9% (active).

`COc1cccc(NC(=O)C(C)Oc2ccccc2)c1` (stereo unspecified): the inhibition was -12.2% (inactive).

On to `CCC/C=C(\CCC)C(NC(=O)Cc1ccccc1)c1ccc(C(=O)OC)cc1` (stereo unspecified), for which the inhibition is -5.68% (inactive).

Consider `Cc1ccc(NC(=O)CN2CCc3ccccc3C2)cc1`, for which the inhibition is -8.38% (inactive).

As for `COc1ccc2[nH]c(=O)c(-c3noc(-c4ccc(F)cc4)n3)cc2c1`, the inhibition is 3.41% (inactive).

Regarding `CC(C)(C)NC(=O)CSC(=Nc1ccccc1F)NC#N`, the inhibition is 16.3% (inactive).

Take `CCCS(=O)(=O)N1CCCC(C(=O)NCc2ccco2)C1` (stereo unspecified): the inhibition was -10.1% (inactive).

For `C=CCn1c(SCC(=O)NCc2ccccc2)nnc1-c1cc(Br)ccc1O`, the inhibition is -6.6% (inactive).

Regarding `O=C1NC(=O)C2C1C(c1ccc([N+](=O)[O-])cc1)=NN2Cc1ccccc1` (stereo unspecified), the inhibition was 29.9% (inactive).

Turning to `O=C(CSc1nc2ccccc2c(=O)[nH]1)Nc1nc(-c2ccc(Br)cc2)cs1`, the inhibition was 129% (active).

For the compound `CCC(C)Cn1c(O)cc2nn(-c3nc4ccccc4s3)c(=O)c-2c1C` (stereo unspecified), the inhibition is 15.4% (inactive).

In the case of `COC(=O)c1ccc(OCC(=O)NC(C)(C)C)cc1`, the inhibition was -8.84% (inactive).

Consider `CCNCc1cc2cc(C)ccc2[nH]c1=O`, for which the inhibition was 18.7% (inactive).

Consider `O=C(OCc1cc2ccccc2[nH]c1=O)c1cccnc1`, for which the inhibition is -8.83% (inactive).

On to `COc1ccc(CNC(=O)c2nnn(CC(=O)Nc3cc(C)cc(C)c3)c2N)cc1`, for which the inhibition is 52.8% (active).

As for `Cc1ccc(-c2nnc(-c3ccc(NC(=O)c4cccs4)cc3)o2)cc1`, the inhibition is -12.4% (inactive).

As for `CSC1=N/C(=C\C=C\c2cccs2)C(=O)S1`, the inhibition is 29.7% (inactive).

Regarding `C=CC1=C(C(=O)O)N2C(=O)[C@@H](NC(=O)/C(=N/OCC(=O)O)c3csc(N)n3)[C@H]2SC1`, the inhibition is 66.5% (active).

As for `O=C(COc1cccc(F)c1)Oc1ccc(C(=O)c2ccccc2)cc1`, the inhibition was -1.38% (inactive).

For the compound `CC(=O)Nc1ccccc1Sc1ccc2c3c(cccc13)C(=O)N(c1ccc(C)cc1)C2=O`, the inhibition was 1.98% (inactive).

As to `COc1ccc(NC(=O)Cn2c(-c3ccc(OC)cc3)cn(-c3ccc(C)cc3)c2=O)cc1`, the inhibition was 42.8% (active).

Regarding `Oc1c(CN2CCCC2)cc(COCc2ccccc2)c2cccnc12`, the inhibition was 14.7% (inactive).

Turning to `N#Cc1ccc(C(=O)Nc2cccc3cccnc23)c(F)c1`, the inhibition is -21.1% (inactive).

With `CC(=O)c1sc(N/N=C/c2ccc(C(C)C)cc2)nc1C`, the inhibition was -9.02% (inactive).

Turning to `COc1cc(/C=C2/SC(=S)N(Cc3ccccc3)C2=O)cc(OC)c1O`, the inhibition was 49.8% (active).

With `Cc1ccc2cc(C#N)c(NCCNC(=S)NCCCN3CCOCC3)nc2c1`, the inhibition was 1.22% (inactive).

Take `COc1ccc(CC(=O)Nc2ccc(-c3nnc(-c4ccc(C)cc4)o3)cc2)cc1`: the inhibition is -7.43% (inactive).

Consider `C/C(=N/Nc1nc(-c2ccccc2)c(CC(=O)O)s1)c1ccccc1`, for which the inhibition is 34% (inactive).

Consider `Cc1cc(/C=N/Nc2ccc([N+](=O)[O-])cn2)c(C)n1-c1cccc(C(=O)O)c1`, for which the inhibition is 19.1% (inactive).

Take `CS(=O)(=O)c1ccc2c(c1)SC1=NC(=O)/C(=C/c3ccco3)C(=N)N12`: the inhibition was 46.2% (active).

Take `CCN1CCCC1CNC(=O)c1cc2c(=O)n(C)c3ccccc3c2n1C` (stereo unspecified): the inhibition is 2.2% (inactive).

Turning to `CC1CCN(c2ccc3c(c2)S(=O)(=O)c2cc(C(=O)O)ccc2C3=O)CC1`, the inhibition is 30.4% (inactive).

As for `Cc1cc(/C=C2/SC(=O)N(CC(=O)N3CCCC3)C2=O)ccc1N1CCOCC1`, the inhibition is 33.9% (inactive).

`NC(N)=N/N=C/c1ccc(OCc2ccc(Cl)cc2Cl)cc1`: the inhibition was 37% (inactive).

With `CCCCCCCCCCOC(=O)Cn1c(COc2cccc(OC)c2)[n+](C)c2ccccc21`, the inhibition is 7.65% (inactive).

With `CCN1CCN(c2cc3nc(C)n(Cc4ccccc4)c(=O)c3cc2NC(=O)c2ccccc2F)CC1`, the inhibition is 17.4% (inactive).

Regarding `CCN(CC)C(=O)CSc1nc2ccccc2n1CC(=O)N1CCN(c2ccccc2OC)CC1`, the inhibition is -7.43% (inactive).

With `Cc1c(NC(=O)CSc2cccc3cccnc23)c(=O)n(-c2ccccc2)n1C`, the inhibition was 21.1% (inactive).

Regarding `Cc1cccc(OCc2nnc(SCc3nc4cc(C(F)(F)F)ccc4c(=O)[nH]3)o2)c1`, the inhibition was 57.8% (active).

In the case of `Cc1cc(OCC(=O)Nc2nccs2)c2c(C)c(C)c(=O)oc2c1`, the inhibition is 38.8% (inactive).

With `Cc1oc2c(C)c3oc(=O)c(CC(=O)N[C@@H](CC(C)C)C(=O)N[C@@H](Cc4ccccc4)C(=O)O)c(C)c3cc2c1C`, the inhibition was 26.8% (inactive).

Turning to `CCOc1ccc(-n2c(O)c(/C=N/c3ccnn3Cc3ccncc3)c3ccccc3c2=O)cc1`, the inhibition is 98.3% (active).

With `Cc1nc2ccc(C(=O)N3CCSCC3)cc2s1`, the inhibition was -7.54% (inactive).

The record behind these values is PubChem BioAssay AID602318 (Sanford-Burnham Center for Chemical Genomics, 2012).
